Screening data as filed in PubChem BioAssay.
Vaccinia Venus: qHTS for Stage-Specific Inhibitors of Vaccinia Orthopoxvirus: Venus Reporter Primary qHTS; Vaccinia virus Venus reporter expression, fluorescence; Potency, µM (highest dose often 36.5 µM), hits mostly inhibitors; actives 0.46% (n = 330,000); AID 720580, 2013; calls by dose curve; tested in A549 cells; also: nearly all actives have a fitted effect of over 30% in size
HCV inh: qHTS Assay for Inhibitors of Hepatitis C Virus (HCV); Huh7.5.1 HCVcc-Cre infection, luciferase reporter, 44 h; AID 651820, 2012; Potency, µM (series often up to 41.8 µM), actives largely listed as inhibitors; actives 3.4% (n = 340,000); active = well fitted inhibition curve with a large enough effect; inconclusive = small, poorly fitted or top-dose-only effect, or another doubt; inactive = no such curve, though single readings can be large or run the other way
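Infectious HCVcc-Cre (~0.5 moi) was added to cells just after compound, with cells seeded 4 h earlier at 1,000 per well. Luciferase activity after 44 h culture reported infection; substrate was incubated 15 min at room temperature before reading.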
MARV entry inh: qHTS for inhibitors of binding or entry into cells for Marburg Virus. Marburg virus pseudotyped entry inhibition, cell reporter. Potency, µM (doses to about 37.8 µM), actives largely listed as inhibitors. actives 1.8% (n = 300,000); calls by dose curve; tested in HEK293 cells
HCMV inh: qHTS Assay for inhibitors of the human cytomegalovirus (HCMV). HFF cells, HCMV-luciferase reporter, 72 h; active compounds read low. activity change, negative = inhibition, % at 57.5 µM. actives 4.5% (n = 410,000); in the data active = activity change below about -60%; inconclusive = no clear call, values can overlap the other calls; inactive = above about -39%
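Human foreskin fibroblasts infected with luciferase-reporter HCMV at MOI 1 PFU/cell, compounds at two doses. Luciferase measured 72 h post infection; normalized to buffer-only basal and Salinomycin (10uM) controls.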
Vaccinia mCherry: qHTS for Stage-Specific Inhibitors of Vaccinia Orthopoxvirus: mCherry Reporter Primary qHTS. Potency, µM (titrated, usually from 36.5 µM), most hits filed as inhibitors. Vaccinia virus mCherry reporter infection, fluorescence. actives 0.63% (n = 310,000); calls by dose curve; tested in A549 cells; also: nearly all actives have a fitted effect of over 35% in size
Lassa entry inh: qHTS for Inhibitors of binding or entry into cells for Lassa Virus; Lassa virus pseudotype entry inhibition, cell reporter; Potency, µM (doses to about 37.9 µM), actives largely listed as inhibitors; actives 1.2% (n = 300,000); AID 540256, 2011; calls by dose curve; tested in HEK293 cells; also: nearly all actives have a fitted effect of over 50% in size
Each line names hits and unclear results; the compound was inactive in the other large screens. Rows were chosen to be rich in hits. Some 7.8% of all compounds tested hit in one or more screens of this group.

CC1=C(C(=O)NC2CCCc3c2cnn3-c2cccc(C)c2C)OCCO1 (stereo not drawn)	HCV inh 3.5µM, MARV entry inh inconclusive, HCMV inh -79, Lassa entry inh inconclusive
COc1ccccc1CN(Cc1cc2cc(C)cc(C)c2[nH]c1=O)Cc1nnnn1CC1CCCO1 (stereo not drawn)	MARV entry inh 10µM, Lassa entry inh inconclusive
COc1ccc(C2c3[nH]c4ccccc4c3CCN2C(=O)CCC2CCCC2)cc1 (stereo not drawn)	HCMV inh -82, Lassa entry inh inconclusive (no result: HCV inh, MARV entry inh)
COc1ccccc1NC(=O)Cc1nn(C)c(=O)c2ccccc12	HCV inh inconclusive, MARV entry inh inconclusive (no result: Vaccinia Venus, HCMV inh, Vaccinia mCherry)
O=C(O)CCC(=O)NC(c1ccccc1)c1ccccc1	MARV entry inh inconclusive
CCOc1ccccc1C(=O)Nc1cccc(-c2nc3ccccc3s2)c1	none (no result: HCV inh)
CC(C)OP(=O)(OC(C)C)/C(C=O)=N\Nc1ccc([N+](=O)[O-])cc1	HCV inh inconclusive, HCMV inh -91 (no result: Vaccinia Venus, MARV entry inh, Vaccinia mCherry, Lassa entry inh)
Cc1ccc(-n2c(=O)c3c(c4cc(C)ccc4n3C)n(CC(=O)NCCC3=CCCCC3)c2=O)cc1	none (no result: HCV inh, MARV entry inh)
O=C(COc1ccccc1)Nc1ccc(-c2nnc(-c3ccco3)o2)cc1	none (no result: Vaccinia mCherry)
O=C(Nc1cccnc1)c1ccc(CN2CCc3ccccc3C2)cc1	HCV inh 4.5µM (no result: Vaccinia Venus, Vaccinia mCherry)
CC1CCN(CC(CS(=O)(=O)c2ccc([N+](=O)[O-])cc2)N2CCC(C)CC2)CC1 (stereo not drawn)	Vaccinia Venus inconclusive, HCV inh 5.01µM, HCMV inh -62.3, Vaccinia mCherry inconclusive (no result: MARV entry inh, Lassa entry inh)
CCOC(=O)C1=CCN(S(=O)(=O)c2ccc(Cl)cc2)C1c1cccc(C)c1 (stereo not drawn)	HCMV inh -86.7 (no result: HCV inh, MARV entry inh, Lassa entry inh)
CCOC(=O)c1sc2ncn(CC(=O)Nc3ccc(F)cc3F)c(=O)c2c1C	none (no result: HCV inh)
COc1ccccc1Nc1c2c(nc3ccc(NC(=O)c4cccc(OC)c4OC)cc13)CCCC2	MARV entry inh inconclusive, HCMV inh -98, Lassa entry inh 7.9µM (no result: HCV inh)
Cc1sc2ccccc2[n+]1CCCC[n+]1c(C)sc2ccccc21	Vaccinia Venus inconclusive, Vaccinia mCherry 2.8µM (no result: HCV inh, MARV entry inh, HCMV inh, Lassa entry inh)
COC(/C=C/Nc1ccc(OC)cc1)=C(C#N)C#N	none
Cc1cc(-c2ccnc(-n3ncc(C(=O)NCC4COCCO4)c3C)n2)c(C)s1 (stereo not drawn)	none (no result: HCV inh, MARV entry inh, HCMV inh, Lassa entry inh)
C=CCNc1nc(-c2cc3ccccc3o2)cs1	HCV inh inconclusive, MARV entry inh inconclusive, Lassa entry inh 7.9µM
CC(C)(C)n1nnnc1C(c1cc2ccccc2o1)N(Cc1ccccc1)Cc1ccccc1 (stereo not drawn)	HCMV inh -87, Vaccinia mCherry inconclusive (no result: HCV inh, MARV entry inh, Lassa entry inh)
Nc1nc(N2CCN(C(=O)c3ccco3)CC2)nc2ccc(Br)cc12	HCV inh 11.2µM, MARV entry inh inconclusive, Lassa entry inh inconclusive (no result: Vaccinia Venus, HCMV inh, Vaccinia mCherry)
COC(=O)c1cccc(C(=O)N2CCc3c(cnc(C)c3CNC(=O)/C=C/c3cccs3)C2)c1	none (no result: HCV inh, MARV entry inh, HCMV inh, Lassa entry inh)
COc1ccccc1NC(=O)c1cc2ccc3cccnc3c2[nH]1	none (no result: HCV inh, MARV entry inh)
O=C(Oc1ccnc2cc(Cl)ccc12)N1CCOCC1	HCMV inh -76
COc1ccc(C(=O)Nc2ccc3nc4c(c(Nc5ccccc5OC)c3c2)CCCC4)c(OC)c1	MARV entry inh 2.5µM (no result: HCV inh)
C[C@H](CO)N1C[C@H](C)[C@H](CN(C)C(=O)Nc2ccc(N3CCCCC3)cc2)OCc2cnnn2CCCC1=O	none (no result: Vaccinia Venus, HCV inh, MARV entry inh, Vaccinia mCherry, Lassa entry inh)
CCCN(CCC)CCCNC(=O)c1cc2c(=O)oc3ccc(C)cc3c2s1	Lassa entry inh inconclusive (no result: HCV inh)
CCSc1nnc(-c2ccc(Cl)cc2)c2ccccc12	HCMV inh inconclusive (no result: Vaccinia Venus, Vaccinia mCherry)
CCn1nnc2cc(C(=O)Nc3ccc(OC)cc3)ccc21	none (no result: HCV inh, MARV entry inh)
CCOC(=O)c1cc(CC)sc1NC(=O)Cc1ccsc1	HCV inh 5.6µM, HCMV inh inconclusive
CCCC[C@]12Cc3cc(C#N)ccc3[C@H](O1)c1c(c3ccccc3oc1=O)O2	none (no result: Vaccinia Venus, HCV inh, HCMV inh, Vaccinia mCherry, Lassa entry inh)
